An excerpt weighted towards active compounds, which were near 9% of everything screened.
HttQ103 aggreg = qHTS Multiplex Assay to Identify Dual Action Probes in a Cell Model of Huntington: Aggregate Formation (GFP); Potency, µM (titrated, usually from 46.1 µM), for inactives: at the highest dose activity change, negative = inhibition, actives largely listed as inhibitors; AID 1688, 2009; PC12 HttQ103-GFP aggregates, Acumen cytometry, 40 h; actives 1.1% (n = 220,000); also: % is scaled to controls: 0 for no effect and ±100 for the full control effect; nearly all actives have a fitted effect of over 60% in size
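Huntingtin Q103 exon 1–GFP aggregates in induced PC12 cells (100 nM tebufenozide) were quantified by cytometry from lysates, with compounds dosed in titration.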
HPGD block = qHTS Assay for Inhibitors of HPGD (15-Hydroxyprostaglandin Dehydrogenase) | actives 4.3% (n = 150,000) | 15-hydroxyprostaglandin dehydrogenase [NAD(+)] (Homo sapiens), P15428 | purified HPGD, NADH fluorescence kinetic, PGE2 substrate | Potency, µM, without a hit: top-dose activity change, negative = inhibition, usual class: inhibitors; active = well fitted inhibition curve with a large enough effect, not every such curve was filed as active; inconclusive = small, poorly fitted or top-dose-only effect, or another doubt; inactive = no such curve, though single readings can be large or run the other way; also: % is scaled to controls: 0 for no effect and ±100 for the full control effect
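NADH formation kinetics: reaction with 30 uM PGE2 and 1 mM NAD+ (final), 20 nM enzyme, Tris-HCl pH 8 with Tween 20, after 15 min compound preincubation at room temperature. Fluorescence change, last versus first of five reads.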
Luc counter = Counterscreen for Luciferase (Kinase-Glo TM) Inhibition. Kinase-Glo luciferase, ATP luminescence, 8 min. Potency, µM (highest dose often 38.3 µM), without a hit: at the highest dose activity change, negative = inhibition, most hits filed as inhibitors. actives 0.28% (n = 200,000). AID 1379, 2008; also: % is scaled to controls: 0 for no effect and ±100 for the full control effect; nearly all actives have a fitted effect of over 60% in size
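Luminescence was the read-out, taken after 8-minute incubation at ambient temperature. Luciferase turned over luciferin with 10 uM ATP in imidazole pH 7.2 buffer containing KCl, MgCl2, Tween 20 and BSA.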
HTT cytoprotect = qHTS Multiplex Assay to Identify Dual Action Probes in a Cell Model of Huntington: Cytoprotection (ATP). PC12 HTT-Q103 induced, cytoprotection, ATP luminescence, 40 h. Potency, µM (series often up to 56.4 µM), for the others: cytoprotection (ATP increase), usual class: activators. actives 0.14% (n = 230,000); also: % of control where 0% means no effect; nearly all actives have a fitted effect of over 45% in size
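ATP quantification (ATPlite) reports survival of PC12 cells in which tebufenozide, 100 nM final, switches on Htt exon 1 with 103 glutamines linked to GFP; compounds are titrated.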
LMNA splice mod = qHTS Assay for Modulators of Lamin A Splicing; HeLa LMNA splicing GFP/RFP minigene ratio, 48 h; Potency, µM (doses to about 46.1 µM), for the others: at the highest dose ratio change, negative = inhibition, actives largely listed as inhibitors; actives 0.01% (n = 200,000); active = well fitted inhibition curve with a large enough effect in the signal ratio, with a control signal flat, not every such curve was filed as active; inconclusive = small, poorly fitted or top-dose-only effect, or effect the other way, or a change in a side signal; the % refers to the signal ratio; also: % is scaled to controls: 0 for no effect and ±100 for the full control effect
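S3 HeLa stable clones carrying a lamin A-EGFP splicing minigene plus DsRed2 were seeded at 600 cells/well in Opti-MEM with 2% FBS, pin-dosed and incubated 48 h at 37°C. Acumen cytometry (488 nm) gave the GFP/RFP total-intensity ratio.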
ALDH1A1 inh = qHTS Assay for Inhibitors of Aldehyde Dehydrogenase 1 (ALDH1A1). Aldehyde dehydrogenase 1A1 (Homo sapiens), P00352. Purified ALDH1A1, NADH fluorescence, propionaldehyde substrate. Potency, µM (titrated, usually from 75.3 µM), for the others: top-dose activity, negative = inhibition, actives largely listed as inhibitors. actives 7.3% (n = 220,000); active = well fitted inhibition curve with a large enough effect, not every such curve was filed as active; inconclusive = small, poorly fitted or top-dose-only effect, or another doubt; inactive = no such curve, though single readings can be large or run the other way;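 also: plate controls were no enzyme wells and a reference inhibitor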
Target sequence (P00352 whole entry, looked up): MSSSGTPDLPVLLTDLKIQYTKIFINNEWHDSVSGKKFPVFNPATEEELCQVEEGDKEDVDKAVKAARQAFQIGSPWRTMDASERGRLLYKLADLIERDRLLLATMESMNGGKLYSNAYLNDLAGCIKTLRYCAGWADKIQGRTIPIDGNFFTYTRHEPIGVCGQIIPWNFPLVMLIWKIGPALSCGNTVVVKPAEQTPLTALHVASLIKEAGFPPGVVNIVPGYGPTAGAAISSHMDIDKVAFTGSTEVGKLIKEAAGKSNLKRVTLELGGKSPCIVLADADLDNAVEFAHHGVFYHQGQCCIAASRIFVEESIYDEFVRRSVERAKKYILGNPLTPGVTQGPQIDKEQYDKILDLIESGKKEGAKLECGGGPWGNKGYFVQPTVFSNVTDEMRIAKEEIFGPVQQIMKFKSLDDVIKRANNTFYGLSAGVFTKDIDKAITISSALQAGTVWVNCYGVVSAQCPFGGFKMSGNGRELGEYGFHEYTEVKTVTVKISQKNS
* = called active by the depositor; ? = inconclusive; · = no result given; [ ] = remark or other dose. Unless noted, calls follow the shape of the dose curve; as a rule, active = well fitted curve in the direction sought with a large enough effect; inconclusive = small, poorly fitted or top-dose-only effect, or another doubt; inactive = no such curve, though single readings can be large; an effect the other way counts as inactive or inconclusive. Potency is read from the fitted curve at half-maximal effect.

SMILES	HttQ103 aggreg	HPGD block	Luc counter	HTT cytoprotect	LMNA splice mod	ALDH1A1 inh
C=CCN1C(=O)N/C(=C/c2ccc(C)o2)C1=O	?	-18.9%	0.7%	-15.3%[10 µM]	-14.1%	7.94µM*
O=C(Nc1ccccc1)C1=C[C@@H](c2ccc(Br)cc2)C[C@@H](OCCCCO)O1	1.5%[9.22 µM]	·	·	-5.1%[10 µM]	·	7.94µM*
COC(=O)/C=C(\C)NC(=O)c1cccs1	8.3%	-8.2%	-0.7%	-4.5%	2.1%	7.8%
CCOC(=O)NC(=O)CSc1nnnn1-c1ccccc1	-9.2%	-2.5%	0.8%	-2.6%	7.7%	?
Cc1cc(C)c(S(=O)(=O)Nc2ccccc2C(F)(F)F)c(C)c1	·	-5.6%	-0.8%	20.6%	·	15.4%
CS(=O)(=O)c1ccc2nc(NC(=O)C3CCCO3)sc2c1 (configuration not stated)	5.4%[9.22 µM]	·	-0.3%	23.2%[10 µM]	1.8%[46 µM]	10.4%
O=C(c1ccc(Cl)cc1)[C@@H]1[C@@H]2C(=O)N(c3ccc(Cl)cc3)C(=O)[C@@H]2C2c3ccccc3C=NN21 (some centres not stated)	26.8%	-11.0%	3.0%	-6.3%[10 µM]	0.2%	?
COc1ccc2cc(CN(CCc3ccccc3)Cc3nnnn3CC3CCCO3)c(=O)[nH]c2c1 (configuration not stated)	-12.8%	-16.5%	-2.2%	4.3%[10 µM]	9.2%	0.282µM*
Cc1ccc(CNC(=O)C2CC(c3cccc([N+](=O)[O-])c3)=NO2)cc1 (configuration not stated)	16.9%	-13.5%	1.4%	3.4%	1.5%	-1.5%
O=c1c2cc(-c3ccccc3)sc2nc2n1CCC2	-20.2%	·	-13.9%	-3.9%[10 µM]	-17.0%[46 µM]	?
Cn1cnnc1SCC(=O)c1cc2ccccc2oc1=O	16.0%	?	-2.2%	-8.3%[10 µM]	?	10µM*
CN(C)S(=O)(=O)Oc1cccc(C(=O)Nc2ccc([N+](=O)[O-])cc2)c1	?	·	2.5%	-30.3%	?	4.47µM*
c1ccc(Cc2nnc(N3CCCCC3)c3ccccc23)cc1	?	·	-0.1%	-10.0%[10 µM]	12.5%[46 µM]	-7.9%
CCOC(=O)/C=C/C(=O)Nc1cccc([N+](=O)[O-])c1	-2.4%	1.58µM*	-4.1%	12.0%[10 µM]	?	-0.7%
CCN1CCN(C2=NC(=O)/C(=C/c3ccc(C)o3)S2)CC1	17.5%	-19.0%	-3.2%	-21.3%	-0.3%	20µM*
COC(=O)c1cccc(NC(=O)CCc2ccccc2)c1	-1.8%	25.1µM*	-4.6%	6.9%[10 µM]	6.7%	25.1µM*
COc1ccc2[nH]c(C)c(CCN(Cc3cccs3)C(=S)Nc3ccc(F)cc3)c2c1	?	-16.7%	2.7%	2.1%[10 µM]	?	17.8µM*
CN1CCc2c(sc3c2c(=O)n(-c2ccccc2)c2n[nH]c(=S)n32)C1	-11.2%	-11.8%	-0.4%	19.6%[10 µM]	3.5%	?
CCCn1c(CNc2ccc(Br)cc2)nc2ccccc21	11.2µM*	-14.5%	2.3%	-12.9%	1.6%	2.1%
COc1ccc(OCC(=O)Nc2cccc(C(=O)Nc3ccccc3C(=O)O)c2)cc1	12.5%	?	-0.3%	·	13.2%	20µM*
Cc1ccccc1S(=O)(=O)Cc1ccc(C(=O)NCc2cccnc2)o1	0.4%	-7.7%	1.0%	19.1%[10 µM]	-13.9%	14.1µM*
CCCCN1CC(COc2ccccc2)OC1=O (configuration not stated)	16.9%	-10.2%	-6.4%	-13.0%	10.7%	-3.5%
COc1ccc(CC2(CO)CCN(S(=O)(=O)c3c(C)nn(C)c3Cl)CC2)cc1	22.2%[9.22 µM]	·	2.7%	-0.2%[10 µM]	·	-3.7%

Source: PubChem (National Center for Advancing Translational Sciences (NCATS))
